From PubChem BioAssay AID1347170 (National Center for Advancing Translational Sciences (NCATS), 2019)
Records with an inconclusive call do not appear. A call without a number means that no potency is given here. Calls of active or inactive are those of the source. The call rests on the fitted dose curve; in most records, active means well fitted cell-killing curve with a large enough effect; inconclusive means small, poorly fitted or top-dose-only effect, or another doubt; inactive means flat fitted curve, though single readings scatter.

Test: Vero cells viability counterscreen for qRT-PCR qHTS assay of selected Zika virus inhibitors
Conditions: CellTiter-Glo ATP luminescence, 24 h; series mostly up to 41.8 µM
Excerpt: Assay Submitters (PI): Avindra Nath, Ph.D., National Institute of Neurological Disorders and Stroke (NINDS), Bethesda, MD Radhakrishnan Padmanabhan, Ph.D., Georgetown University (GU), Washington D.C. Zika Virus causes congenital defects, including microcephaly and is associated with Guillain-Barre syndrome, eningoencephalitis and myelitis in infected adult. […] Using a target-based approach, we hope to establish a screening paradigm to uncover novel, cell-active NS2B-NS3 protease (Zika Virus) specific inhibitors from NCATS' collection of small molecules using qHTS. […] Four assay panel was created to identify potential Zika Virus inhibitors. Namely, (1) GU unlinked NS2B-NS3 AMC tagged protease qHTS, (2) GU unlinked NS2B-NS3 Rhodamine tagged protease qHTS, (3) NINDS linked NS2B-NS3 AMC tagged protease qHTS, (4) NINDS linked NS2B-NS3 Rhodamine tagged protease qHTS. Inhibitors of the Zika virus primary screens are confirmed using qRT-PCR secondary assays, mCherry orthogonal assay, and Vero cells viability counterscreen. Cytotoxic compounds identified in the Vero cell viability counterscreen were excluded from the list of potential Zika virus inhibitors. Early Translation Branch (ETB) National Center for Advancing Translational Sciences (NCATS), Rockville, MD National Institute of Health (NIH), Bethesda, Maryland
Vero Cell Viability Assay: Vero cell cytotoxicity was determined using a luminescent readout with CellTiter Glo reagent (Promega, Madison, WI), which is based on measuring the ATP content within cells. Briefly, 4 uL of Vero cells at 2.5 x 10^5 cells/mL in DMEM containing 4% FBS were dispensed into 1536-well solid bottom tissue treated white plate using a Multidrop Combi dispenser (Thermo Scientific). Plates were incubated at 37 degrees C, 95% humidity, and 5% CO2 overnight to allow for cell attachment. Compounds were dissolved in DMSO at different concentrations and transferred via pintool (Wako Automation), for a final concentration of 57 uM - 0.029 uM. Plates were again incubated for 24 hours, followed by a 2 uL addition of CellTiter Glo. Finally, plates were incubated for 30 minutes at 37 degrees C and 5% CO2 before being read on a ViewLux (Perkin Elmer) for luminescence.
With `COc1ccc(-c2ccccc2)cc1NS(=O)(=O)c1cc(Cl)cc(Cl)c1O` the Potency was “inactive”. For `CCOC(=O)c1ccc(N2C(=O)c3n[nH]c(-c4cccs4)c3C2c2ccc(Cl)cc2Cl)cc1` (stereo not given), the Potency was 25.1 µM (active). In the case of `O=C(O)c1ccc(CCCc2ccc(OCCc3ccc(F)cc3)cc2)o1`, the Potency is reported as “inactive”. In the case of `Oc1cccc(-c2c3nc(c(-c4cccc(O)c4)c4ccc([nH]4)c(-c4cccc(O)c4)c4nc(c(-c5cccc(O)c5)c5ccc2[nH]5)CC4)C=C3)c1`, the Potency is reported as “inactive”. In the case of `Cc1ccn(-c2cc(Cl)ccc2[C@@H](Oc2cc(-c3ccc(C[C@H](N)C(=O)O)cc3)nc(N)n2)C(F)(F)F)n1`, the Potency is reported as “inactive”. With `O=C(O)Cc1cccc(OCCCN(Cc2cccc(C(F)(F)F)c2Cl)CC(c2ccccc2)c2ccccc2)c1` the Potency was “inactive”. For `C=C1c2cccc(O)c2C(O)=C2C(=O)[C@]3(O)C(O)=C(C(N)=O)C(=O)[C@@H](N(C)C)[C@@H]3[C@@H](O)[C@H]12`, the Potency was “inactive”. With `CN(C)[C@@H]1C(=O)C(C(N)=O)=C(O)[C@@]2(O)C(=O)C3=C(O)c4c(O)ccc(Cl)c4[C@@H](O)[C@H]3C[C@@H]12` the Potency was “inactive”. For `O=C(O)c1ccc(S(=O)(=O)N(Cc2ccc(OC(F)(F)F)cc2)c2ncc(C(F)(F)F)cc2Cl)cc1`, the Potency was “inactive”. In the case of `O=C(O)Cc1cc(I)c(Oc2ccc(O)c(I)c2)c(I)c1`, the Potency is reported as “inactive”. With `COc1cc(C(=O)NS(=O)(=O)c2ccccc2C)ccc1Cc1cn(C)c2ccc(NC(=O)OC3CCCC3)cc12` the Potency was “inactive”. For `CC(=O)Nc1ccc([C@H](C)C(=O)Nc2ncc(C(C)C)s2)cc1`, the Potency was 2.82 µM (active). With `CC(C)c1cccc2c(-c3ccccc3)cc(-c3ccc(-c4ccc(C(=O)O)cc4)[nH]3)nc12` the Potency was 25.1 µM (active). In the case of `CC(C)(O)c1ccccc1CC[C@@H](SCC1(CC(=O)O)CC1)c1cccc(/C=C/c2ccc3ccc(Cl)cc3n2)c1`, the Potency is reported as “inactive”. In the case of `COc1cc(C)c(C(=O)OC2C(C)OC(OC3CCC(C)C4C3C=C(C)C3/C(C)=C\CC/C(C)=C/C5(C)C=C(C(=O)O)C(C)CC56OC(=O)/C(=C(\O)C34C)C6=O)C(O)C2O)c(OC)c1` (stereo not given), the activity change, negative = cytotoxicity is reported as 3.72% [at 10.4 µM] (inactive). In the case of `CN(CC(=O)N(Cc1ccc(C2CCCCC2)cc1)c1ccc(C(=O)O)cc1)S(=O)(=O)c1c(F)c(F)c(F)c(F)c1F`, the Potency is reported as 7.94 µM (active). With `O=C(O)c1ccc(-n2nc(-c3ccccc3O)nc2-c2ccccc2O)cc1` the Potency was “inactive”. With `O=C1NC(=O)/C(=C/c2cccc(C(F)(F)F)c2)S1` the Potency was “inactive”. With `N#CC1C(=O)Nc2scc(-c3ccc(-c4ccccc4O)cc3)c2C1=O` (stereo not given) the Potency was “inactive”. For `CC1(C)CC[C@]2(C(=O)O)CC[C@]3(C)C(=CCC4[C@@]5(C)C[C@@H](O)[C@H](O)C(C)(C)C5CC[C@]43C)C2C1` (stereo not given in full), the Potency was “inactive”. In the case of `CN(C)[C@@H]1C(=O)C(C(N)=O)=C(O)[C@@]2(O)C(=O)C3=C(O)c4c(O)cccc4C[C@H]3C[C@@H]12`, the Potency is reported as “inactive”. For `Cc1ccc2c(=O)c3ccccc3n(CCCN)c2c1C`, the Potency was “inactive”. In the case of `O=C(O)c1c(Sc2ccccc2)c2cc(Cl)ccc2n1Cc1ccc(Cl)cc1`, the Potency is reported as “inactive”. In the case of `Cc1ccc2nc(NS(=O)(=O)c3ccc(Cl)cc3)c(Nc3ccc(C(=O)O)cc3)nc2c1`, the Potency is reported as “inactive”. For `N#CC(c1ccnc(OCc2ccc(CN3CCOCC3)cc2)n1)c1nc2ccccc2s1` (stereo not given), the Potency was “inactive”. With `Cc1nc(C2CCCCC2)c(-c2ccc(S(N)(=O)=O)c(F)c2)o1` the Potency was “inactive”. In the case of `COc1ccccc1-c1cccc(-c2c(O)c3cc(C#N)c(Cl)cc3[nH]c2=O)c1`, the Potency is reported as “inactive”. With `CCOc1c2c(c(OCC)c3ccccc13)C(=O)N(c1ccc(CC(=O)NS(=O)(=O)c3ccccc3)cc1)C2` the Potency was “inactive”. With `CC(C)=CCCC1(C)C=Cc2c(O)c3c(c(CC=C(C)C)c2O1)OC12C(=CCCC1C(C)(C)O[C@@]2(C/C=C(\C)C(=O)O)C(=O)O)C3=O` (stereo not given in full) the Potency was “inactive”. In the case of `CC(C)c1ccc2c(c1)c(SC(C)(C)C)c(CC(C)(C)C(=O)O)n2Cc1ccc(Cl)cc1`, the Potency is reported as 15.8 µM (active). With `O=S(=O)(O)c1ccc2cc(N=Nc3cc(S(=O)(=O)O)c4cccnc4c3O)ccc2c1` the Potency was “inactive”. In the case of `O=C(Nc1ccc([N+](=O)[O-])cc1Cl)c1cc(Cl)ccc1O`, the Potency is reported as “inactive”. For `O=C(O)CC1CCC(c2ccc(-c3ccc(Nc4ccc(C(F)(F)F)nc4)cn3)cc2)CC1` (stereo not given), the Potency was “inactive”. For `N#CC(c1ccc(Cl)cc1)c1c(Cl)cc(-n2ncc(=O)[nH]c2=O)cc1Cl` (stereo not given), the Potency was “inactive”. In the case of `Cc1cc(C)cc(C(=O)N(C)[C@H](Cc2ccc(-c3ccccc3)cc2)C(=O)N[C@@H](Cc2c[nH]c3ccccc23)C(=O)O)c1`, the Potency is reported as “inactive”. For `CN(Cc1ccc(C(=O)O)cc1)c1ccc(OCc2c(-c3c(Cl)cccc3Cl)noc2C2CC2)nc1C(F)(F)F`, the Potency was “inactive”. In the case of `CC1(C)CCC(CN2CCN(c3ccc(C(=O)NS(=O)(=O)c4ccc(NCC5CCOCC5)c([N+](=O)[O-])c4)c(Oc4cnc5[nH]ccc5c4)c3)CC2)=C(c2ccc(Cl)cc2)C1`, the Potency is reported as 3.16 µM (active). In the case of `N#CC1(c2cccc(C(=O)Nc3cc(Oc4ccc5nc(NC(=O)C6CC6)sc5n4)ccc3F)c2Cl)CC1`, the Potency is reported as “inactive”. In the case of `O=C(O)c1ccc(O)c2ncc(N3CCCN(CCc4cccc5ccccc45)CC3)cc12`, the Potency is reported as “inactive”. In the case of `Cc1cc(C(C#N)c2ccc(Cl)cc2)c(Cl)cc1NC(=O)c1cc(I)cc(I)c1O` (stereo not given), the Potency is reported as 31.6 µM (active).
